Results on 37 compounds are retold here after PubChem BioAssay (NCATS).

SMILES strings stand for the structures. Results filed as inconclusive are left out. Calls of active or inactive are those of the source. Unless noted, calls follow the shape of the dose curve; as a rule, active = well fitted curve in the direction sought with a large enough effect; inconclusive = small, poorly fitted or top-dose-only effect, or another doubt; inactive = no such curve, though single readings can be large; an effect the other way counts as inactive or inconclusive.

Assay [1] deals with Voltage-gated inwardly rectifying potassium channel KCNH2 (Homo sapiens) (UniProt Q12809). Briefly: qHTS Assay for Small Molecule Inhibitors of the Human hERG Channel Activity (AID 588834).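 Also: lower thallium flux fluorescence means stronger hERG block; nearly all actives have a fitted effect of over 50% in size.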 Also: potency is read from the fitted curve at half-maximal effect. Put shortly: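 U2OS cells BacMam-transduced with hERG, 2000 cells/well, compound ~10 min at 37 °C before stimulation buffer. FluxOR thallium flux fluorescence read kinetically on FDSS; decrease indicates block; AC50 from Hill fits.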
Chain of Voltage-gated inwardly rectifying potassium channel KCNH2 (Homo sapiens) (Q12809 whole entry, looked up): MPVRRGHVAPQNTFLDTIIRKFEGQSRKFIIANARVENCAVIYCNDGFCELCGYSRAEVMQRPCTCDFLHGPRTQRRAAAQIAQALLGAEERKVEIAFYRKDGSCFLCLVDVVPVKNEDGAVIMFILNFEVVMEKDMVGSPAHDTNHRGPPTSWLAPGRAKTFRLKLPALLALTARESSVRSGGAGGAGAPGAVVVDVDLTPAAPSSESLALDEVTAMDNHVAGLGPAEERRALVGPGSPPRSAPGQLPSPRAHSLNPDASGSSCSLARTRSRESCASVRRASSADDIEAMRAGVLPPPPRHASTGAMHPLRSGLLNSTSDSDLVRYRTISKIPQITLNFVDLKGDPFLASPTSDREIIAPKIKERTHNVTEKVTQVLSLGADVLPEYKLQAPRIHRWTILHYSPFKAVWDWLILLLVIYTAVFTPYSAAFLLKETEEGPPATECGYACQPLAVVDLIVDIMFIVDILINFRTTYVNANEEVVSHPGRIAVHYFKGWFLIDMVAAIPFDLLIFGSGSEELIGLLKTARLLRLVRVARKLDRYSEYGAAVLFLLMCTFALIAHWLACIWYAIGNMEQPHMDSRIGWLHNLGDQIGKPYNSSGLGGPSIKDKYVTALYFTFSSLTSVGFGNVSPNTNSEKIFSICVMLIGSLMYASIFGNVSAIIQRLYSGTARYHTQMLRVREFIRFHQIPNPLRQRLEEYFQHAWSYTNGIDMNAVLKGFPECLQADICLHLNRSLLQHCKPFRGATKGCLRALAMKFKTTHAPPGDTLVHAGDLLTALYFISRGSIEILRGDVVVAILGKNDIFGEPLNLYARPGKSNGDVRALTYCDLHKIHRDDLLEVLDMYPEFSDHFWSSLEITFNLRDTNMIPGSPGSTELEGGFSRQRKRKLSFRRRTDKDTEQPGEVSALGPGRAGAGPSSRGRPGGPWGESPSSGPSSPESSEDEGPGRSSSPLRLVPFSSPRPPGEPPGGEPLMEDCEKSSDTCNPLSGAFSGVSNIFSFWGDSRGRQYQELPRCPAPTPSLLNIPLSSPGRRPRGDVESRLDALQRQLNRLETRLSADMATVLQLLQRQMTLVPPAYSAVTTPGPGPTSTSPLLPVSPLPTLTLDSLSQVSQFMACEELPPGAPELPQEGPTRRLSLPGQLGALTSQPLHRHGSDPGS
For orientation: Quantitative high-throughput screening tests each substance at several concentrations.

Assay [2] addresses Luciferin 4-monooxygenase (Photinus pyralis) (UniProt P08659). Description: Biochemical firefly luciferase enzyme assay for NPC (AID 624030).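 Also: purified P. pyralis luciferase at 10 nM with luciferin and ATP substrate; nearly all actives have a fitted effect of over 70% in size.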 Put shortly: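 Counter-screen for direct inhibition of the luciferase enzyme by approved-drug library compounds, run at 10 nM enzyme in 50 mM Tris acetate (final). Luminescence was read within 5 min of enzyme-buffer addition and normalized to PTC124 versus DMSO (0%).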

The nature of assay [3]: qHTS of Trypanosoma Brucei Inhibitors: LOPAC Validation (AID 624147). Put shortly: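 Assay buffer: 50 mM TEA pH 7.2, 100 mM KCl, 10 mM MgCl2, 0.05% BSA, 0.01% Tween-20. Pyruvate kinase from T. brucei plus substrate met compound, then ADP (130 uM final). Luminescence was read post 45 min RT.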
Assay [4] has as its target Glucagon-like peptide 1 receptor (Homo sapiens) (UniProt P43220). Description: qHTS of GLP-1 Receptor Agonists: LOPAC Validation (AID 624148).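 Also: higher luminescence signal means agonism.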 Put shortly: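 HEK293 cells stably co-expressing a cAMP-responsive luciferase reporter and a hypersensitive GLP-1R were plated 12 h at 37 °C and exposed to compounds for 4-6 hr at 37 °C, 5% CO2. Luminescence was read 12 min after adding detection reagent.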

A short description of assay [5]: qHTS of Nrf2 Activators: LOPAC Validation (AID 624149). The essentials:
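AREc32 cells carrying an ARE-driven firefly luciferase were grown overnight in OPTI-MEM with 5% FBS, then exposed to compounds for 24 hr at 37 deg C. Luciferase signal was read after 30 min with Steady-Glo at RT.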

Assay [6] in a line: HTS Assay for Allosteric Antagonists of the Human D2 Dopamine Receptor: Hit Validation in HTRF (AID 624455).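 Also: stable D1 dopamine receptor cell line scored for blocking the D1 response.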 The essentials:
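Hits were examined in an HTRF assay using cells stably expressing the D1 dopamine receptor, scoring inhibition of the D1-mediated response. The preceding primary screen tracked calcium flux after an EC80 dopamine addition in force-coupled, inducible Hek293 Trex D2 cells.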
(TR-FRET usually uses a lanthanide donor and a delayed reading to cut background.)

The nature of assay [7]: S16 Schwann cell PMP22 intronic element beta-lactamase assay (AID 624044; calls by dose curve; also: nearly all actives have a fitted effect of over 15% in size). Particulars: S16 rat Schwann cells, PMP22 element beta-lactamase FRET, 24 h; ratio activity, negative = inhibition: at 38.3 µM (top of the series). Put shortly: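 Rat S16 Schwann cells with beta-Lac driven by a PMP22 intronic element, compound-treated 24 h at 37 °C. LiveBLAzer FRET B/G read: 460 nm normalized to potassium clavulanate vs DMSO; 535 nm FRET as viability; concentration-effect curves classified.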

Assay [8] can be described thus: S16 Schwann cell PMP22 intronic element firefly luciferase assay (AID 624032). Also: nearly all actives have a fitted effect of over 30% in size. Also: potency is read from the fitted curve at half-maximal effect. The essentials: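 Rat S16 Schwann cells stably carrying a PMP22 intronic element-driven Fluc reporter were seeded overnight, then exposed to compounds for 24 h at 37 °C. Luminescence was normalized to PTC124 (positive control) and DMSO (0% activity).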
Assay [9] can be described thus: S16 Schwann cell viability assay (CellTiter-Glo assay) (AID 624031). Also: nearly all actives have a fitted effect of over 70% in size. Also: potency is read from the fitted curve at half-maximal effect. The essentials:
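Concentration-effect curves come from CellTiter-Glo luminescence of S16 rat Schwann cells after 24 h compound exposure. Each reading was normalized to DMSO wells (0%) and wells without cells, and curves were ranked by r2 and response magnitude.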
Background: ATP-based viability assays read luminescence as a measure of living cells.

Chain of Luciferin 4-monooxygenase (Photinus pyralis) (P08659 whole entry, looked up): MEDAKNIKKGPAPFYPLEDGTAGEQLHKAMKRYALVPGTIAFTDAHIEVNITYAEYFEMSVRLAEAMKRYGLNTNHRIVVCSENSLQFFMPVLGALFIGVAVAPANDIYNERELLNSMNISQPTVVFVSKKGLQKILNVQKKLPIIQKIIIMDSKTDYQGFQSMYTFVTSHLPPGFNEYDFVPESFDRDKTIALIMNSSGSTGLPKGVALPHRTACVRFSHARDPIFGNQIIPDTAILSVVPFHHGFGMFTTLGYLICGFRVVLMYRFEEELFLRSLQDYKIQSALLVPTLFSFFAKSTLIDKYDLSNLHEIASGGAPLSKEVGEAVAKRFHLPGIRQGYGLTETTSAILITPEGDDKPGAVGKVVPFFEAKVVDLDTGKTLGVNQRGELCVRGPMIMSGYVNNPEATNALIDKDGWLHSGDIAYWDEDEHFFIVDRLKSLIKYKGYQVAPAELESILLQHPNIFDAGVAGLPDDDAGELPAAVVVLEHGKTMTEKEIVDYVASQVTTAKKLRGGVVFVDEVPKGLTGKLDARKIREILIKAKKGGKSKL
Chain of Glucagon-like peptide 1 receptor (Homo sapiens) (P43220 whole entry, looked up): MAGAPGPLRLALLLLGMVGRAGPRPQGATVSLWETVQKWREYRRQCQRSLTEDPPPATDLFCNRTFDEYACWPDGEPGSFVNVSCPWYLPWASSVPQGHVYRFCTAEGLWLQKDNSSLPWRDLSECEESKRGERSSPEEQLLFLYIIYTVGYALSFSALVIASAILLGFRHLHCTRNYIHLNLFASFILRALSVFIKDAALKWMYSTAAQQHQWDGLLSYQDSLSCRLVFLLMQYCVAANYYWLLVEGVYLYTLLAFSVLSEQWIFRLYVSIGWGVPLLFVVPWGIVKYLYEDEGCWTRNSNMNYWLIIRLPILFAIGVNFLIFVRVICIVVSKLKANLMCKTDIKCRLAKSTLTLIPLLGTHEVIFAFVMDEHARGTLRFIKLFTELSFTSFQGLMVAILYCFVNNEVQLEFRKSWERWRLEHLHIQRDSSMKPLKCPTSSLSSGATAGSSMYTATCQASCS

`C[C@@H]1C(=O)NC2=Nc3cccc(Cl)c3CN21`: the Potency result in assay [1], in assay [2] and in assay [5] was “inactive” throughout. Moreover, the compound was classed as inactive in assay [3], in assay [4] and in assay [6].
For `CC(=O)N/N=C/c1ccc([N+](=O)[O-])o1`, the Potency entry in assay [1], in assay [2] and in [7] was “inactive” each time.
For the compound `C[C@@H]1C[C@H]2[C@@H]3CCC4=CC(=O)C=C[C@]4(C)[C@@]3(F)[C@@H](O)C[C@]2(C)[C@H]1C(=O)CO`, the Potency entry in [1], in assay [2] and in assay [8] was “inactive” in each case.
`CN=C(NC#N)NCCSCc1csc(N=C(N)N)n1`: the Potency entry in [1], in assay [2], in [8] and in [7] was “inactive” throughout.
For the compound `CCCCCCCCCCCCCCCCOP(=O)([O-])OCC[N+](C)(C)C`, the Potency result in assay [1], in [2] and in assay [8] was “inactive” each time.
Take `Nc1ccc(/C=C/c2ccc(N)cc2S(=O)(=O)O)c(S(=O)(=O)O)c1`: the Potency result in [1], in [9] and in assay [8] was “inactive” in each case.
On to `COc1ccc(/C=C/C(=O)c2ccc(OC)cc2OC)cc1`, for which the Potency result in assay [1], in assay [9] and in assay [8] was “inactive” in each case.
Take `CCC(NC(C)C)C(O)c1ccc(O)c(O)c1` (centres undefined): the Potency entry in assay [1] and in [5] was “inactive” throughout. The compound was classed as inactive in assay [3] and in [6].
`CCCCC1=NC2(CCCC2)C(=O)N1Cc1ccc(-c2ccccc2-c2nn[nH]n2)cc1`: the Potency entry in [1], in [2] and in assay [8] was “inactive” each time.
Turning to `O=C(O)c1cc2cc(Cc3cccnc3)ccc2o1`, the Potency result in assay [1], in assay [8], in [7] and in [5] was “inactive” each time. In addition, the compound was called inactive in [3], in [4] and in assay [6].
Take `O=C(CCN1CCC(c2ccccc2)C1)c1ccc2c(c1)OCCO2` (centres undefined): the values for the Potency in assay [1] and in assay [8] were 15.8 µM (active) and 25.6 µM (active), respectively. Besides, the Potency entry in assay [2] and in assay [7] was “inactive” throughout.
Consider `CN1CCC(=C2c3ccccc3Sc3ccccc32)CC1`, for which, in assay [1], the Potency was 4.47 µM (active). For the same compound, the Potency result in assay [2] and in assay [7] was “inactive” in each case.
In the case of `O=C(OCCOCCO)c1ccccc1Nc1cccc(C(F)(F)F)c1`, the Potency result in assay [1], in [2] and in [8] was “inactive” each time.
For the compound `CCN(CC)CCOC(=O)C(c1ccccc1)C1CCCCC1` (centres undefined), the Potency in assay [1] was 12.6 µM (active). The Potency entry in assay [2] and in assay [8] was “inactive” each time.
For `N[C@H](Cc1c[nH]c2ccccc12)C(=O)O`, the Potency entry in assay [1], in [2] and in assay [7] was “inactive” in each case.
In the case of `CN(C)CC/C=C1\c2ccccc2Sc2ccc(Cl)cc21`, the Potency in assay [1] is 8.91 µM (active). For the same compound, the Potency result in assay [2] and in assay [7] was “inactive” throughout.
Consider `Cc1ccc(O)c2ncccc12`, for which the Potency result in assay [1], in assay [2] and in assay [8] was “inactive” in each case.
With `Oc1c(I)cc(I)c2cccnc12`, the Potency result in assay [1] and in assay [2] was “inactive” each time. For the same compound, the Potency in assay [8] is 8.09 µM (active).
As for `CC(=O)O[C@H]1C[C@@H]2CC[C@@H]3[C@H](CC[C@@]4(C)[C@H]3C[C@H]([N+]3(C)CCCCC3)[C@@H]4OC(C)=O)[C@@]2(C)C[C@@H]1[N+]1(C)CCCCC1`, the Potency entry in [1] and in assay [5] was “inactive” throughout. Further, the call in assay [3], in assay [4] and in assay [6] was inactive.
As for `NC(=O)C(=O)N/N=C/c1ccc([N+](=O)[O-])o1`, the Potency result in assay [1] and in assay [2] was “inactive” in each case. For the same compound, in assay [8], the Potency is 32.2 µM (active).
For `CCN1CCN(c2cc3c(cc2F)c(=O)c(C(=O)O)cn3C2CC2)CC1`, the Potency entry in assay [1], in assay [2] and in [8] was “inactive” throughout.
Take `CCOC(=O)COc1ccc2c(C)c(CCN(CC)CC)c(=O)oc2c1Cl`: the Potency in assay [1] is 12.6 µM (active). Besides, the Potency result in assay [2] and in assay [8] was “inactive” each time.
Consider `CCCn1c(=O)[nH]c(=O)c2[nH]cnc21`, for which the Potency result in assay [1], in assay [2], in assay [9] and in [5] was “inactive” in each case. Moreover, the result in assay [3], in assay [4] and in assay [6] was inactive.
As to `CC(C)C[C@H]1C(=O)N2CCC[C@H]2[C@]2(O)O[C@](NC(=O)[C@@H]3C=C4c5cccc6[nH]c(Br)c(c56)C[C@H]4N(C)C3)(C(C)C)C(=O)N12`, the Potency entry in [1] and in [5] was “inactive” in each case. The outcome in [3] and in [4] was inactive.
As for `CN=C(NC#N)Nc1ccc(C2=NNC(=O)CC2C)cc1` (centres undefined), the Potency entry in [1], in assay [2] and in assay [8] was “inactive” throughout.
As for `CCCCS(=O)(=O)N[C@@H](Cc1ccc(OCCCCC2CCNCC2)cc1)C(=O)O`, the Potency result in [2] is “inactive”.
On to `CC(Cc1cccc(C(F)(F)F)c1)NCCOC(=O)c1ccccc1` (centres undefined), for which the Potency in assay [1] is 10 µM (active). Moreover, the Potency entry in assay [2] and in assay [8] was “inactive” in each case.
Consider `c1ccc(-c2ccc(C(c3ccccc3)n3ccnc3)cc2)cc1` (centres undefined), for which the Potency in assay [1] was 12.6 µM (active). Also, the Potency result in assay [2], in assay [8] and in assay [7] was “inactive” in each case.
As to `CCCCCCCCCCOCC(O)CN` (centres undefined), the Potency in assay [1] was 25.1 µM (active). In addition, the Potency result in [2] and in [7] was “inactive” in each case.
As for `O=C(Nc1ccc(Cl)c(Cl)c1)C1CC1`, the Potency result in assay [1] and in [8] was “inactive” throughout.
Turning to `COc1c(C)c2c(c(O)c1C/C=C(\C)CCC(=O)O)C(=O)OC2`, the Potency entry in assay [1] and in assay [2] was “inactive” throughout. The Potency in assay [8] is 0.976 µM (active).
With `CNCCC=C1c2ccccc2CCc2ccccc21`, the Potency in assay [1] was 7.94 µM (active); in assay [9] it was 10.2 µM (active). Moreover, the Potency result in assay [2] and in assay [5] was “inactive” each time. Besides, the outcome in [3], in assay [4] and in [6] was inactive.
For the compound `CN1CCN(CCCN2c3ccccc3Sc3ccc(S(=O)(=O)N(C)C)cc32)CC1`, in assay [1], the Potency was 6.31 µM (active). Further, the Potency entry in assay [2] and in assay [8] was “inactive” in each case.
As to `O=C(Nc1ccc(Oc2ccc(Cl)cc2)c(Cl)c1)c1cc(I)cc(I)c1O`, the Potency result in assay [1] and in assay [9] was “inactive” each time.
On to `COc1ccc(C2C(=O)c3ccccc3C2=O)cc1`, for which the Potency entry in assay [2] and in [8] was “inactive” throughout.
Turning to `Clc1ccc2c(c1)CCc1cccnc1C2=C1CCNCC1`, in [2], the Potency result was “inactive”.
On to `COC(=O)[C@H]1[C@H]2C[C@H]3c4[nH]c5ccccc5c4CCN3C[C@H]2CC[C@@H]1O`, for which the Potency result in assay [2], in assay [8] and in [5] was “inactive” each time. Also, the compound was classed as inactive in assay [3], in assay [4] and in [6].
